A selection: hits, their analogues and other compounds. The true share with any hit is near 4.8%.
HEK293 cAMP ctrl = parental HEK293 cAMP activation (counter-screen); parental HEK293 CNG cAMP sensor, membrane potential fluorescence; Potency, µM (titrated, usually from 57.1 µM), without a hit: top-dose activation, hits mostly activators; 2.5% of 73,000 active; AID 938; note: % of control where 0% means no effect; nearly all actives have a fitted effect of over 55% in size
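Parental HEK 293 cells stably expressing a cAMP-gated CNG channel were loaded with membrane potential dye containing 100 uM RO 20-1724 for 60 min. Compound added for 30 min; depolarization read as fluorescence intensity at 590 nm.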
ERK AVP block = inhibitors of vasopressin-stimulated ERK signaling pathway; HEK293-V1b, vasopressin-stimulated pERK AlphaScreen; Potency, µM (series often up to 57.5 µM), for inactives: at the highest dose activity, negative = inhibition, actives largely listed as inhibitors; 0.99% of 72,000 active; AID 995; note: % is set by controls: 0 for no effect and ±100 for the full control effect; nearly all actives have a fitted effect of over 55% in size
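Phosphorylated ERK1/2 detected via AlphaScreen bead proximity in lysates of V1b-expressing HEK293 cells given 25 nM vasopressin for 5 min after 30 min compound exposure (37 °C). AC50 from Hill equation; basal DMSO 0%, vasopressin 100%.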
Casp1 inh = caspase-1 (human) inhibition, allosteric or competitive. P29466. Potency, µM (highest dose often 57.5 µM), for inactives: at the top dose activity change, negative = inhibition, usual class: inhibitors. 0.03% of 75,000 active. Caspase-1 enzyme, Ac-WEHD-AFC fluorogenic rate;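 note: plate controls were vehicle for no effect and no substrate for full effect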
ALOX15 inhib = inhibitors of human 15-lipoxygenase (ALOX15) | P16050 | purified 15hLO-1, xylenol orange hydroperoxide absorbance | Potency, µM (doses to about 57.1 µM), without a hit: at the top dose activity change, negative = inhibition, actives largely listed as inhibitors | 1.4% of 74,000 active | AID 887; note: % is set by controls: 0 for no effect and ±100 for the full control effect; nearly all actives have a fitted effect of over 55% in size
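Inhibition is scored from a chromogenic endpoint. After 15 min enzyme-compound contact, arachidonic acid (50 uM final) reacts 6 min with 40 nM 15hLO-1 at room temperature, then Fe-XO reagent is added for 30 min and absorbance ratio recorded.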
TSHR ag = TSH receptor (human) agonism. HEK293-CNG-TSHR cells (CNG channel as cAMP sensor), membrane potential dye, cAMP. Potency, µM (highest dose often 57.1 µM), for inactives: at the highest dose activation, hits mostly activators. 0.48% of 73,000 active; active = well fitted activation curve with a large enough effect in the main read-out, with a control signal flat, not every such curve was filed as active; inconclusive = small, poorly fitted or top-dose-only effect, or a change in a side signal; inactive = no such curve, though single readings can be large or run the other way; % of control where 0% means no effect;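 note: the control signal comes from parental cells without the receptor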
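HEK 293 cells stably expressing TSHR and a modified CNG channel, with CNG-only parental cells as counterscreen, were preloaded 60 min at room temperature with membrane potential dye containing 100 uM RO 20-1724. Compound exposure was 30 min, and depolarization was read as fluorescence at 590 nm.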
Casp7 inh = blocks human caspase-7 allosterically or competitively; Potency, µM (top dose mostly 57.5 µM), for the others: at the highest dose activity change, negative = inhibition, most hits filed as inhibitors; recombinant caspase-7, Ac-DEVD-AFC fluorescence rate; P55210; 0.02% of 75,000 active; active = well fitted inhibition curve with a large enough effect in the main read-out, with a control signal flat, not every such curve was filed as active; inconclusive = small, poorly fitted or top-dose-only effect, or a change in a side signal; note: % of control where 0% means no effect
* marks the source's active call; other numbers are inactive results; [ ] = another dose, or the depositor's remark. Unless noted, calls come from the whole dose curve; as a rule, active = well fitted curve in the direction sought with a large enough effect; inconclusive = small, poorly fitted or top-dose-only effect, or another doubt; inactive = no such curve, though single readings can be large; an effect the other way counts as inactive or inconclusive. Potency is the fitted concentration of half-maximal effect.

How did Cc1ccc(S(=O)(=O)N2CCN(C(=O)CN3CCc4ccccc4C3)CC2)cc1 do in these assays?
HEK293 cAMP ctrl: 10µM*; ERK AVP block: 5.3%; Casp1 inh: 1.9%; ALOX15 inhib: -18.1%; TSHR ag: inconclusive; Casp7 inh: -0.1%

Results for CC12CCC3C(CC3(C)C)C(C)(CCC1=O)O2 (stereo not given) ?
ERK AVP block: 6.3%; Casp1 inh: -2.9%; ALOX15 inhib: 6.1%; Casp7 inh: 0.7%

How did O=C(NCc1ccco1)C(c1cccs1)N(C(=O)Cc1cccs1)c1ccccc1 (stereo not given) do in these assays?
HEK293 cAMP ctrl: 12.6µM*; ERK AVP block: 4.7%; Casp1 inh: -3.5%; ALOX15 inhib: -12.9%; TSHR ag: inconclusive; Casp7 inh: -0.3%

Results for Cc1oc(-c2ccccc2F)nc1CS(=O)(=O)CC(=O)N1CCOCC1 ?
HEK293 cAMP ctrl: 31.6µM*; ERK AVP block: -15.4%; Casp1 inh: -5.0%; ALOX15 inhib: 0.3%; TSHR ag: inconclusive; Casp7 inh: -1.8%

How did O=C(CN1CCN(c2ncccn2)CC1)NCCC1=CCCCC1 do in these assays?
HEK293 cAMP ctrl: -4.6%; ERK AVP block: -14.5%; Casp1 inh: 0.1%; ALOX15 inhib: -19.1%; TSHR ag: 10.1%; Casp7 inh: -0.6%

How did CC(C)CC(NC(=O)OCC1c2ccccc2-c2ccccc21)C(=O)O (stereo not given) do in these assays?
ERK AVP block: 13.5%; Casp1 inh: 1.8%; ALOX15 inhib: 1.1%; Casp7 inh: 1.1%

What do the screens show for `CCCn1c(=O)c2ccccc2n2c(SCCOc3ccc(C)cc3)nnc12`?
HEK293 cAMP ctrl: 20µM*; ERK AVP block: 6.6%; Casp1 inh: -5.6%; ALOX15 inhib: -12.7%; TSHR ag: inconclusive; Casp7 inh: -0.7%

Results for c1ccc(CCNc2c3c(nc4ncnn24)CCC3)cc1 ?
HEK293 cAMP ctrl: 6.31µM*; ERK AVP block: inconclusive; Casp1 inh: 2.6%; ALOX15 inhib: -2.5%; TSHR ag: inconclusive; Casp7 inh: 1.7%

Results for O=C1[C@@H]2C(c3ccccc3Cl)=NO[C@@H]2C(=O)N1Cc1ccccc1 ?
HEK293 cAMP ctrl: 2.1%; ERK AVP block: 12.2%; Casp1 inh: -1.7%; ALOX15 inhib: -2.6%; TSHR ag: 3.16µM*; Casp7 inh: -1.4%

How did CCCC(=O)c1cc(F)c(N2CCOCC2)cc1C do in these assays?
HEK293 cAMP ctrl: 8.2%; ERK AVP block: 6.4%; Casp1 inh: 2.3%; ALOX15 inhib: 3.2%; TSHR ag: 1.1%; Casp7 inh: 2.6%

What do the screens show for `CCNc1nc(C)nc2c1oc1ccccc12`?
HEK293 cAMP ctrl: -0.6%; ERK AVP block: 6.3%; Casp1 inh: -0.5%; ALOX15 inhib: 6.1%; TSHR ag: 23.0%; Casp7 inh: 0.3%

Results for OC(COc1ccc2cc(Br)ccc2c1)CN1CCN(c2ccccn2)CC1 (stereo not given) ?
HEK293 cAMP ctrl: 17.9%; ERK AVP block: 25.1µM*; Casp1 inh: -5.9%; ALOX15 inhib: -14.9%; TSHR ag: 12.5%; Casp7 inh: -7.8%

What do the screens show for `CCc1c2c(nc3cccc(OC)c13)OC(CC)C2` (stereo not given)?
HEK293 cAMP ctrl: 15.8µM*; ERK AVP block: -6.7%; Casp1 inh: -4.2%; TSHR ag: inconclusive; Casp7 inh: 0.5%

What do the screens show for `COC(=O)c1cccc(CSc2nnc(-c3ccco3)n2-c2ccccc2)c1`?
HEK293 cAMP ctrl: 20µM*; ERK AVP block: 3.7%; Casp1 inh: -0.6%; ALOX15 inhib: -16.2%; TSHR ag: inconclusive; Casp7 inh: -3.7%

How did CCOC(=O)c1cc2sccc2n1CC(=O)N1CCCc2ccccc21 do in these assays?
HEK293 cAMP ctrl: inconclusive; ERK AVP block: 1.3%; Casp1 inh: -4.6%; ALOX15 inhib: -14.8%; TSHR ag: inconclusive; Casp7 inh: 1.1%

Results for CCNc1ncc2nc(-c3cn(C)c4ccccc34)c(=O)n(CCC#N)c2n1 ?
HEK293 cAMP ctrl: -4.2%[2.29 µM]; ERK AVP block: -7.3%; Casp1 inh: inconclusive; ALOX15 inhib: -4.7%; TSHR ag: 5.1%; Casp7 inh: inconclusive

Results for CC(C)(C)N1C(=O)Cc2c1nc(N)c1c(N)nc(N3CCCCC3CO)c(C#N)c21 (stereo not given) ?
HEK293 cAMP ctrl: -26.6%; ERK AVP block: -15.0%; ALOX15 inhib: 20µM*; TSHR ag: -16.4%; Casp7 inh: inconclusive

How did CC(C)C[C@@H](CC(=O)N[C@@H](CCCN)CC(=O)N[C@@H]1CCNC[C@H]1C(=O)N[C@H](CC(=O)N[C@@H](CCC(=O)O)CC(=O)O)Cc1c[nH]c2ccccc12)NC(=O)[C@@H]1CNCC[C@H]1N do in these assays?
HEK293 cAMP ctrl: 11.2%; TSHR ag: 5.3%

What do the screens show for `N#CCSc1nc2cc(C(=O)N3CCC(C(N)=O)CC3)ccc2c2nc3ccccc3n12`?
HEK293 cAMP ctrl: -2.6%; ERK AVP block: 20µM*; Casp1 inh: 3.1%; ALOX15 inhib: -2.7%; TSHR ag: 23.0%; Casp7 inh: -0.4%

Results for CCOc1ccc2nc(NC(=O)C(NS(=O)(=O)c3cccs3)C(C)C)sc2c1 (stereo not given) ?
HEK293 cAMP ctrl: -11.8%; ERK AVP block: 8.4%; Casp1 inh: -3.3%; ALOX15 inhib: 2.7%; TSHR ag: -3.6%; Casp7 inh: -3.6%

What do the screens show for `CN(Cc1ccccc1)c1oc(COc2ccccc2F)nc1C#N`?
HEK293 cAMP ctrl: 25.1µM*; ERK AVP block: inconclusive; Casp1 inh: 0.3%; ALOX15 inhib: -15.0%; TSHR ag: inconclusive; Casp7 inh: -1.7%

How did COc1ccccc1NC(=O)N1CCc2[nH]c3ccc(Cl)cc3c2C1 do in these assays?
HEK293 cAMP ctrl: -5.1%; ERK AVP block: 25.1µM*; ALOX15 inhib: inconclusive; TSHR ag: -7.7%; Casp7 inh: inconclusive

What do the screens show for `COCCn1c(SCc2ccc(C(=O)OC)o2)nc2cc(Cl)ccc2c1=O`?
HEK293 cAMP ctrl: 20µM*; ERK AVP block: -1.8%; Casp1 inh: -3.0%; ALOX15 inhib: -9.8%; TSHR ag: inconclusive; Casp7 inh: -3.7%

Results for CCOc1nc2cccc(C(=O)OC(C)OC(=O)OC3CCCCC3)c2n1Cc1ccc(-c2ccccc2-c2nn[nH]n2)cc1 (stereo not given) ?
ERK AVP block: -9.0%; Casp1 inh: -15.1%; ALOX15 inhib: inconclusive; Casp7 inh: -18.4%

How did COCCOC(=O)c1[nH]c2c(c1C)C(=O)CC(c1ccco1)C2 (stereo not given) do in these assays?
HEK293 cAMP ctrl: 2.2%; ERK AVP block: inconclusive; Casp1 inh: -7.6%; ALOX15 inhib: inconclusive; TSHR ag: -7.0%; Casp7 inh: -20.2%
